From PubChem BioAssay (EPA / NIEHS) come the findings set out here.

Usually AC50 stands for the concentration at which the activity in the assay is half-maximal.

Structures are written as SMILES. The source made the active and inactive calls. The calls were made as follows: active = hit-call score of the fitted dose curve at least 0.9, where 1 is the maximum; inactive = score below 0.9.

Assay [1] can be described thus: ATG_PXRE_CIS: Attagene CIS-FACTORIAL HepG2 Assay for human Pregnane X Receptor Element (PXRE) (AID 2282957). As to conditions: HepG2 Attagene CIS-FACTORIAL PXRE reporter, mRNA; actives raise or lower the signal. The procedure, abridged:
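Cis-element reporter mRNA in human hepatoma HepG2 cells is measured 24 h post-dosing by RT-PCR, primer-extension labeling and capillary electrophoresis; gain or loss of signal is fitted relative to DMSO.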

Assay [2] is described as follows: ATG_PPRE_CIS: Attagene CIS-FACTORIAL HepG2 Assay for human Peroxisome Proliferator-activated Response Element (PPRE) (AID 2282958). As to conditions: HepG2 PPRE cis-element reporter, Attagene transcription factor profiling; actives raise or lower the signal. The procedure, abridged:
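HepG2 cells transiently transfected with multiplexed cis-element reporter units measure endogenous transcription factor activity. After 24 h compound exposure, reporter mRNA is quantified by RT-PCR, 6-FAM labeling, HpaI digestion and capillary electrophoresis; bidirectional fits are made against DMSO baseline.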

Assay [3] is described as follows: ATG_RORE_CIS: Attagene CIS-FACTORIAL HepG2 Assay for human RAR-related Orphan Receptor Element (RORE) (AID 2282959). As to conditions: HepG2 Attagene cis-factorial RORE reporter, mRNA; actives raise or lower the signal. In short, it runs like this:
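HepG2 cells transiently transfected with multiple cis-element reporter transcription units, exposed to chemical for 24 h. Reporter mRNA quantified by RT-PCR, 6-FAM primer-extension labeling, HpaI digestion and capillary electrophoresis; bidirectional fit versus DMSO baseline.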

Assay [4] is described as follows: ATG_Sox_CIS: Attagene CIS-FACTORIAL HepG2 Assay for human SRY-box transcription factor (SOX) (AID 2282960). The conditions noted are these: HepG2 Attagene cis-factorial SOX reporter, mRNA; actives raise or lower the signal. In short, it runs like this: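 HepG2 cells transiently transfected with cis-element-driven multiple reporter transcription units, dosed 24 h; reporter mRNA measured by RT-PCR, FAM labelling, HpaI digestion and capillary electrophoresis. Bidirectional fit versus DMSO baseline.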

The target of assay [5] is Transcription factor Sp1 (Homo sapiens) (UniProt P08047). Kind of assay: ATG_Sp1_CIS: Attagene CIS-FACTORIAL HepG2 Assay for human Specificity Protein 1 (Sp1) (AID 2282961). The conditions noted are these: HepG2 Sp1 cis-reporter transcription, actives raise or lower the signal. In short, it runs like this: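 HepG2 cells transiently transfected with multiple reporter transcription units driven by cis-regulatory elements; Sp1-responsive reporter mRNA measured 24 h after dosing by RT-PCR and capillary electrophoresis fluorescence, fitted bidirectionally against DMSO baseline.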

A short description of assay [6]: ATG_SREBP_CIS: Attagene CIS-FACTORIAL HepG2 Assay for human Sterol Regulatory Element Binding (SREBP) (AID 2282962). As to conditions: HepG2 Attagene cis-factorial SREBP reporter, mRNA; actives raise or lower the signal. In short, it runs like this:
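Transfected HepG2 (cis-regulated reporter library, endogenous TFs) → compound 24 h → total RNA → oligo(dT) RT → reporter-specific PCR → FAM primer extension, HpaI cut → CE fluorescence. Fit bidirectional vs DMSO.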

The target of assay [7] is Signal transducer and activator of transcription 3 (Homo sapiens) (UniProt P40763). Briefly: ATG_STAT3_CIS: Attagene CIS-FACTORIAL HepG2 Assay for human Signal Transducer and Activator of Transcription 3 (STAT3) (AID 2282963). As to conditions: HepG2, Attagene cis-factorial STAT3 reporter transcription; actives raise or lower the signal. The procedure, abridged:
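Endogenous STAT3-responsive cis-element activity was read in transiently transfected HepG2 cells after 24 h treatment. Reporter transcripts were quantified via RT-PCR and capillary electrophoresis, with DMSO as negative control and bidirectional curve fitting.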

Assay [8] in a line: ATG_TA_CIS: Attagene CIS-FACTORIAL HepG2 Assay for human TA Basal Promoter (AID 2282964). As to conditions: HepG2 Attagene CIS-factorial TA basal promoter reporter; actives raise or lower the signal. The procedure, abridged:
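HepG2 cells transiently transfected with multiple reporter units under cis promoter elements, reporting endogenous transcription factor activity; this endpoint tracks the TA basal promoter as background control. Reporter mRNA after 24 h dosing measured by RT-PCR/capillary electrophoresis; bidirectional fits versus DMSO.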

A short description of assay [9]: ATG_TAL_CIS: Attagene CIS-FACTORIAL HepG2 Assay for human TAL Basal Promoter (AID 2282966).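 Also: background control endpoint measuring basal TAL promoter reporter mRNA not a specific factor.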 As to conditions: HepG2 Attagene cis-factorial TAL promoter reporter; actives raise or lower the signal. The procedure, abridged: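 In this cell-based multiplex, HepG2 liver cells bearing cis-promoter reporter constructs are dosed for 24 hours. Total RNA is reverse-transcribed and amplified, labelled fragments are sized by capillary electrophoresis, and signal changes are fitted bidirectionally versus DMSO.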

Assay [10] in a line: ATG_TCF_b_cat_CIS: Attagene CIS-FACTORIAL HepG2 Assay for human T-Cell-Factor with beta-catenin (TCF/b-cat) (AID 2282965). As to conditions: HepG2 TCF/beta-catenin cis-reporter transcription, actives raise or lower the signal. In short, it runs like this:
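Measured: reporter mRNA in HepG2 transiently transfected with cis-promoter reporter units, 24 h after chemical addition. Fitting was bidirectional, DMSO as negative control.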

Signal transducer and activator of transcription 3 (Homo sapiens), sequence (P40763 whole entry, looked up): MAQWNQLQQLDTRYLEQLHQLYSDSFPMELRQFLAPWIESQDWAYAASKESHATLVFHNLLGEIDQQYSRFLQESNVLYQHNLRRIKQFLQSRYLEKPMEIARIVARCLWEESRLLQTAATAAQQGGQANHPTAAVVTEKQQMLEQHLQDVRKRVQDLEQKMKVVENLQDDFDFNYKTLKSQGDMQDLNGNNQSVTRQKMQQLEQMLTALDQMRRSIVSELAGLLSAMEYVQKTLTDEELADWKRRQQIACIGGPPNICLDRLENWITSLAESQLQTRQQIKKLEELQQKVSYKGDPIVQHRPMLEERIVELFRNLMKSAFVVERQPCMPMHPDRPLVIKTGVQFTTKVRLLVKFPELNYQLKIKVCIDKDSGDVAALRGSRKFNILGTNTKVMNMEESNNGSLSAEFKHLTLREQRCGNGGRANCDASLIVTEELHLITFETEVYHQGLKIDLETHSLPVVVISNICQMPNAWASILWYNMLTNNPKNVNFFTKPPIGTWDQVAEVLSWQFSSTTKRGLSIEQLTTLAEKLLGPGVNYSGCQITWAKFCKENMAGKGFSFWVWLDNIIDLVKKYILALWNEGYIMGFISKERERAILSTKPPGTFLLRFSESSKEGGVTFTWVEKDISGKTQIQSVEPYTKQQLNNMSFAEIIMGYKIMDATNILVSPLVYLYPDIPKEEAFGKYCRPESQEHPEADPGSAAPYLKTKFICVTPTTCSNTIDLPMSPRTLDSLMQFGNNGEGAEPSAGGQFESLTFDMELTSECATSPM
Transcription factor Sp1 (Homo sapiens), sequence (P08047 whole entry, looked up): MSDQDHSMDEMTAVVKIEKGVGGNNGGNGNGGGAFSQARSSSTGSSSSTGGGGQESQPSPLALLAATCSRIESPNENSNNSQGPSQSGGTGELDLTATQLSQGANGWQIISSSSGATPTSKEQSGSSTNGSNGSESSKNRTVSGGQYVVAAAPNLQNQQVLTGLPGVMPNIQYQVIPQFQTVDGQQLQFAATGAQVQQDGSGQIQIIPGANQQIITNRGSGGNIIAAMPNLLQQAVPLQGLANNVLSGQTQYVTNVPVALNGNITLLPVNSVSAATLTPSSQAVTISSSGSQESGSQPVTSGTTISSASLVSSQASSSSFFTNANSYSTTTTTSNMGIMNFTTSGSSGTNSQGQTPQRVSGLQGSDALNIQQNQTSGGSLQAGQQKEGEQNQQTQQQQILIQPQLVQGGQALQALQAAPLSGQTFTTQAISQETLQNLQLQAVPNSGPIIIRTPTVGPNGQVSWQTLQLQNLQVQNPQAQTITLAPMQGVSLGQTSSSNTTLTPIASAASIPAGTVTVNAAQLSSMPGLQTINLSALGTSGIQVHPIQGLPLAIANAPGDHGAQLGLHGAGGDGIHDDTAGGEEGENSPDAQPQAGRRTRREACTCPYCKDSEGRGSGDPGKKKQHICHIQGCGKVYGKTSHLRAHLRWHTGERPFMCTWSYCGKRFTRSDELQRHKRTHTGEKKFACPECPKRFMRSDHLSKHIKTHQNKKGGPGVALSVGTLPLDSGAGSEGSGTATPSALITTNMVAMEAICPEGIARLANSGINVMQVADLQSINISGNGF

Take `COP(=O)(OC)OC(Br)C(Cl)(Cl)Br` (stereo unspecified): the call in [1], in assay [2], in [3], in assay [4], in assay [5] and in assay [6] was inactive. Moreover, the result in [7], in [8] and in [9] was inactive.
Regarding `CN(C)NC(=O)CCC(=O)O`, the call in assay [1], in assay [2], in [3], in assay [4], in assay [6] and in assay [7] was inactive. Moreover, the result in [8], in [10] and in assay [9] was inactive.
For `Cc1nn(-c2cc(NS(C)(=O)=O)c(Cl)cc2Cl)c(=O)n1C(F)F`, the AC50 in assay [1] is 5.33 µM (active). In addition, the result in [2], in assay [3], in assay [4], in assay [6], in assay [7] and in assay [8] was inactive. For the same compound, the compound was classed as inactive in [10] and in [9].
As for `CC(C1CC1)C(O)(Cn1cncn1)c1ccc(Cl)cc1` (stereo unspecified), the AC50 in [1] was 24.8 µM (active). Also, the compound was called inactive in [2], in assay [3], in assay [4], in [6], in assay [7] and in assay [8]. Also, the outcome in assay [10] and in assay [9] was inactive.
For `Cc1cc(C2CC2)nc(Nc2ccccc2)n1`, the AC50 in [1] is 13.4 µM (active); in assay [2], 22 µM (active); in assay [4] it was 90 µM (active); in assay [5], 84.7 µM (active); in assay [6] it was 12.6 µM (active). For the same compound, the outcome in assay [3], in [7], in assay [8] and in assay [9] was inactive.
Turning to `CCOC(=O)CC(SP(=O)(OC)OC)C(=O)OCC` (stereo unspecified), the figures for the AC50 in assay [1] and in [2] were 34.8 µM (active) and 39.7 µM (active), respectively. Further, the outcome in assay [3], in assay [4], in assay [6], in assay [7], in assay [8] and in [10] was inactive. For the same compound, the compound was classed as inactive in assay [9].
In the case of `COP(=O)(NC(C)=O)SC` (stereo unspecified), the AC50 in assay [1] was 30.5 µM (active). In addition, the compound was called inactive in assay [2], in assay [3], in [4], in assay [5], in assay [6] and in assay [7]. Moreover, the call in [8] and in assay [9] was inactive.
Consider `CCOP(=S)(OCC)Oc1ccc([N+](=O)[O-])cc1`, for which the AC50 in [1] was 9.68 µM (active); in assay [2] it was 50 µM (active); in assay [6], 89.1 µM (active). For the same compound, the call in [3], in [4], in [5], in assay [7], in [8] and in assay [10] was inactive. Also, the outcome in assay [9] was inactive.
As for `CN(C)C(=O)Nc1cccc(C(F)(F)F)c1`, the result in [1], in [2], in [3], in assay [4], in assay [5] and in assay [6] was inactive. In addition, the compound was called inactive in [7], in [8] and in assay [9].
Turning to `COP(=O)(OC)C(O)C(Cl)(Cl)Cl` (stereo unspecified), the AC50 is 16.1 µM (active) in [1] and 41.5 µM (active) in assay [2]. For the same compound, the call in assay [3], in assay [4], in [5], in assay [6], in [7] and in assay [8] was inactive. Further, in assay [9], the compound was called inactive.
Consider `C=C(C)[C@H]1Cc2c(ccc3c2O[C@@H]2COc4cc(OC)c(OC)cc4[C@@H]2C3=O)O1`, for which the compound was called inactive in assay [1], in assay [3], in assay [4], in assay [7], in [8] and in assay [10]. For the same compound, the outcome in [9] was inactive. In addition, the AC50 was 0.0321 µM (active) in [2], 0.039 µM (active) in [5] and 0.00445 µM (active) in assay [6].
Consider `COc1ccc(C(=CC(=O)N2CCOCC2)c2ccc(Cl)cc2)cc1OC`, for which the results for the AC50 in assay [1], in assay [2] and in assay [3] were 5.15 µM (active), 21.8 µM (active) and 5.72 µM (active), respectively. Moreover, the call in assay [4], in [5], in assay [6], in [7], in assay [8] and in assay [10] was inactive. The compound was classed as inactive in assay [9].
As to `CCCCOC(=O)c1ccccc1C(=O)O`, the compound was classed as inactive in assay [1], in assay [2], in assay [3], in assay [4], in [5] and in assay [6]. For the same compound, the result in [7], in assay [8] and in [9] was inactive.
For `CCCCOC(=O)[C@@H](C)Oc1ccc(Oc2ccc(C#N)cc2F)cc1`, in assay [1], the AC50 was 64.7 µM (active). Besides, the result in assay [2], in assay [3], in assay [4], in [5], in [6] and in assay [7] was inactive. Also, the compound was called inactive in assay [8] and in [9].
For `C[Si](Cn1cncn1)(c1ccc(F)cc1)c1ccc(F)cc1`, the AC50 in assay [1] was 3.52 µM (active); in assay [2], 43.1 µM (active); in assay [3] it was 18.7 µM (active); in assay [6], 13.9 µM (active); in assay [8], 50 µM (active). Also, the call in assay [4], in assay [7], in [10] and in assay [9] was inactive.
For `CCCCSP(=O)(SCCCC)SCCCC`, the AC50 in [1] is 12.9 µM (active); in assay [2], 11.7 µM (active); in assay [4], 76.7 µM (active); in [6], 20.1 µM (active); in [7], 50 µM (active); in [8] it was 80.2 µM (active). Besides, the AC50 in [9] is 13 µM (active). For the same compound, the call in assay [3] and in assay [10] was inactive.
In the case of `FC(F)C(F)(F)OCC(Cn1cncn1)c1ccc(Cl)cc1Cl` (stereo unspecified), the AC50 in assay [1] was 6.25 µM (active); in assay [2], 44.5 µM (active); in [3], 50 µM (active); in assay [6] it was 13.2 µM (active). Moreover, the call in [4], in assay [5], in [7], in assay [8] and in assay [9] was inactive.
